Bioassay records as filed in PubChem.
TMEM16A act: mouse TMEM16A channel activation, primary screen; Q8BHY3; HEK293 TMEM16A/YFP-H148Q/I152L, iodide quench fluorescence; stronger effect = lower value; B-score at 10 µM; 340,000 tested, 0.3% active; AID 623877;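 active = fluorescence-ratio B-score plate-corrected deviation score at least 3 library SD below zero, with starting fluorescence score within 5 deviations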;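 note: channel opened by trigger with iodide after compound preincubation; score built on the fluorescence ratio of max minus min over baseline; more negative score means more quench and so TMEM16A activation or potentiation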
Target sequence (Q8BHY3 whole entry, looked up): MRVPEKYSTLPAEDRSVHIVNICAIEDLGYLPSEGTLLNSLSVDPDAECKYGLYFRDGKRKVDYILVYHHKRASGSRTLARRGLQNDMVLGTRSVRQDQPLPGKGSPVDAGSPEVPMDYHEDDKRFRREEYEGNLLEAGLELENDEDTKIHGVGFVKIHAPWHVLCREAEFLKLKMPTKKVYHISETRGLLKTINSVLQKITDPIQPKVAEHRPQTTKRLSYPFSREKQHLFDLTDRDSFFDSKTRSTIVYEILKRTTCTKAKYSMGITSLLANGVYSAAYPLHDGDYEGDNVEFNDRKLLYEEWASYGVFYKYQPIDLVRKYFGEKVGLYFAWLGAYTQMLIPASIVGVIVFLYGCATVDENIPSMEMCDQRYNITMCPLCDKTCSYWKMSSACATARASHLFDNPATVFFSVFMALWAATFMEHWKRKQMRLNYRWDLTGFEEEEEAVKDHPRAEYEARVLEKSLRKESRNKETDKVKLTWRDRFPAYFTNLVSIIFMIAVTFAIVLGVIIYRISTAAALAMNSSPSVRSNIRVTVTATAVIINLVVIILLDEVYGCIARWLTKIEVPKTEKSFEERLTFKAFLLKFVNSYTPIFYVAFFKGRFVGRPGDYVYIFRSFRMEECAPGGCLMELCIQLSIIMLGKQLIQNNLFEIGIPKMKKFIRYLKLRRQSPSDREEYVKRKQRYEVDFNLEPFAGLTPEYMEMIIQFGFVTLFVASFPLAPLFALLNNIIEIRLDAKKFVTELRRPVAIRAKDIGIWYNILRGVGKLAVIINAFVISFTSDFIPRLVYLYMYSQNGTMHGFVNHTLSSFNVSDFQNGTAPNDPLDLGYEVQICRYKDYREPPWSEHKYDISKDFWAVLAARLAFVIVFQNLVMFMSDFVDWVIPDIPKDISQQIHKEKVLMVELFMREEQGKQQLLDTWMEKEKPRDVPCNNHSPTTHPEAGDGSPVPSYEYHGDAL
CHT PAM: allosteric activators of human choline transporter CHT; 310,000 tested, 0.49% active; CHT-expressing cells, membrane potential dye, choline EC20; stronger effect = higher value; LV-AA mutant CHT in HEK293 cells; B-score at 10 µM; AID 488977;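 active = initial fluorescence not abnormally high and integrated response B-score, plate-corrected, over 3 SD above library mean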
ANO1 block: inhibitors of mouse TMEM16A calcium-activated chloride channel; HEK293 TMEM16A/YFP iodide influx fluorescence, ionomycin; AID 588511; normalized B-score (activity score, 25-100; higher = stronger inhibition) at 10 µM; 310,000 tested, 1.2% active;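 active = ratio plate-corrected score three or more library SD toward inhibition, starting fluorescence score within five deviations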;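 note: score derived from kinetic fluorescence span divided by baseline fluorescence per well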
CHT block: inhibits the human high affinity choline transporter; Q9GZV3; CHT-expressing cells, membrane potential dye, choline response; stronger effect = lower value; B-score at 10 µM; 310,000 tested, 0.86% active;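 active = B-score over 3 SD under the library average, and starting fluorescence ratio not unusually high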;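 note: choline stimulus applied at its EC90 after an EC20 pre-addition; B-score computed on integrated fluorescence ratio after choline addition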
* marks the source's active call; other numbers are inactive results. Compounds with a hit are over-represented: about 2.4% of the library has one in this group of screens.

Screening COc1ccc(-c2csc(NC(=O)c3ccc(OCC(=O)N4CCOCC4)c(OC)c3)n2)cc1 returned TMEM16A act inactive, CHT PAM inactive, ANO1 block 100* and CHT block inactive.
`CCCOC(=O)c1ccc(NC(=O)/C=C/c2cccs2)cc1` gave TMEM16A act inactive, CHT PAM inactive, ANO1 block 25* and CHT block inactive.
For CCCN1C(=O)c2ccccc2NC1c1ccc(Cl)c(Cl)c1 (stereo not given) the results were TMEM16A act inactive, CHT PAM 7.3*, ANO1 block inactive and CHT block inactive.
COc1ccccc1Oc1ccc2c(c1)C(=O)N(c1ccc(C)cc1)C2=O was read as TMEM16A act -6.1*, CHT PAM inactive, ANO1 block inactive and CHT block inactive.
Screening CCCc1ccc(O)c(N=Cc2cc(Br)cc(OCC)c2O)c1 returned TMEM16A act inactive, CHT PAM inactive, ANO1 block inactive and CHT block inactive.
For COc1ccccc1NS(=O)(=O)c1ccc(C)c(NS(=O)(=O)c2cc(NC(C)=O)ccc2OC)c1 the results were TMEM16A act inactive.
For CCOC(=O)c1cnc2ccc(Cl)cc2c1N1CCN(C)CC1 the results were TMEM16A act inactive, CHT PAM inactive, ANO1 block inactive and CHT block inactive.
Screening CCC1CCCCN1S(=O)(=O)c1ccc(S(=O)(=O)N(Cc2cccs2)C2CC2)cc1 (stereo not given) returned TMEM16A act -16*, CHT PAM inactive, ANO1 block inactive and CHT block inactive.
CCn1cc(C(=O)N2CCCC(N3CCN(c4cccc(C(F)(F)F)c4)CC3)C2)cn1 (stereo not given) was read as TMEM16A act inactive, CHT PAM inactive, ANO1 block inactive and CHT block inactive.
For O=C(C/C=N/OCc1c(Cl)cccc1Cl)c1cnc(-c2ccccc2)s1 the results were TMEM16A act inactive, CHT PAM inactive, ANO1 block 100* and CHT block inactive.
CCOC(=O)c1c[nH]c(=O)c(Br)c1O was read as TMEM16A act inactive, CHT PAM inactive, ANO1 block inactive and CHT block inactive.
Screening N#Cc1ccc2ccn(CC(=O)NCc3ccco3)c2c1 returned TMEM16A act inactive, CHT PAM inactive, ANO1 block inactive and CHT block inactive.
Screening Cc1cccc(N(C)S(=O)(=O)c2ccc(-c3cnc(C4CC4)o3)cc2)c1 returned TMEM16A act inactive, CHT PAM 7.3*, ANO1 block inactive and CHT block inactive.
Screening CC(=O)Nc1ccc2cc3ccc(NC(C)=O)cc3nc2c1 returned TMEM16A act -9.8*, CHT PAM inactive, ANO1 block inactive and CHT block inactive.
For Cc1ccc(/C=C2\C(=O)ON=C2c2ccccc2)o1 the results were TMEM16A act inactive, CHT PAM inactive, ANO1 block inactive and CHT block inactive.
Screening COc1ccc(CN(Cc2ccc(C(=O)O)cc2)C(=S)Nc2ccccc2C)cc1OC returned TMEM16A act inactive, CHT PAM inactive, ANO1 block inactive and CHT block inactive.
Screening O=C(CNC(=O)c1ccccc1F)OC(C(=O)Nc1cc(C(F)(F)F)ccc1Cl)c1ccccc1 (stereo not given) returned TMEM16A act inactive, CHT PAM inactive, ANO1 block inactive and CHT block inactive.
`COc1ccc2c(c1OC)C(=O)N(c1ccc(C)cc1)C2=O` gave TMEM16A act inactive, CHT PAM inactive, ANO1 block inactive and CHT block inactive.
`Cc1ccc(S(=O)(=O)NCc2c(Cl)cccc2Oc2ccccc2)cc1` gave TMEM16A act inactive, CHT PAM inactive, ANO1 block 100* and CHT block inactive.
Screening Cc1onc(-c2ccccc2)c1C(=O)Nc1cccc2nsnc12 returned TMEM16A act inactive, CHT PAM inactive, ANO1 block inactive and CHT block inactive.
NC(=O)COC(=O)c1ccccc1OCc1ccc(Cl)cc1 was read as TMEM16A act -25*, CHT PAM inactive, ANO1 block inactive and CHT block inactive.
CCOC(=O)C1=NN(C(=O)c2ccc(C)cc2)C(O)(c2ccc(Cl)cc2)C1 (stereo not given) was read as TMEM16A act inactive, CHT PAM inactive, ANO1 block 100* and CHT block inactive.
`O=C(Nc1nnc(-c2cccs2)o1)c1cccc(Oc2ccccc2)c1` gave TMEM16A act inactive, CHT PAM inactive, ANO1 block 25* and CHT block inactive.
CCOc1cccc(C(=O)Nc2ccc3oc(Cc4ccc(Cl)cc4)nc3c2)c1 was read as TMEM16A act inactive, CHT PAM inactive, ANO1 block 100* and CHT block inactive.
Screening Cc1ccccc1NC(=S)NNc1ncc(C(F)(F)F)cc1Cl returned TMEM16A act inactive, CHT PAM inactive, ANO1 block inactive and CHT block inactive.
`CN(Cc1ccccc1)C(=O)CSc1nc2c(c(C(F)(F)F)n1)CCc1ccccc1-2` gave TMEM16A act inactive, CHT PAM inactive, ANO1 block 25* and CHT block inactive.
For O=C(N/N=C/c1ccccc1OC(F)F)c1cc(-c2ccncc2)nc2ccccc12 the results were TMEM16A act inactive, CHT PAM inactive, ANO1 block inactive and CHT block -6*.
CCc1ccc(NC(=O)CO/N=C(\C)c2cc3ccccc3o2)cc1 was read as TMEM16A act inactive, CHT PAM inactive, ANO1 block 100* and CHT block inactive.
Screening CC(C)CC(=O)Nc1nc2ccc(S(C)(=O)=O)cc2s1 returned TMEM16A act inactive, CHT PAM inactive, ANO1 block inactive and CHT block inactive.
Screening CCOc1cc(CNS(=O)(=O)c2ccc3c(c2)CC(=O)N3C)cc(OCC)c1OCC returned TMEM16A act -5.2*, CHT PAM inactive, ANO1 block inactive and CHT block inactive.
For CC(=O)N1c2ccc(S(=O)(=O)N(C)Cc3ccccc3)cc2CC1C (stereo not given) the results were TMEM16A act inactive, CHT PAM inactive, ANO1 block inactive and CHT block inactive.
CCOC(=O)c1c(NC(=O)CSc2nnnn2-c2ccc(OC)cc2)sc(C)c1C was read as TMEM16A act inactive, CHT PAM inactive, ANO1 block 25* and CHT block inactive.
`COC(=O)c1ccc2c(=O)n(Cc3ccc(C(=O)NC(C)C)cc3)c(=S)[nH]c2c1` gave TMEM16A act inactive, CHT PAM inactive, ANO1 block inactive and CHT block inactive.
Screening Cc1ccc(Nc2nc3nonc3[nH]c2=O)cc1C returned TMEM16A act inactive, CHT PAM inactive, ANO1 block inactive and CHT block inactive.
For N#Cc1c(C(F)(F)F)cc(-c2ccccc2Cl)[nH]c1=O the results were TMEM16A act inactive, CHT PAM inactive, ANO1 block 100* and CHT block inactive.
For Nc1nc(Cl)nc2c1ncn2C1OCC(O)C(O)C1O (stereo not given) the results were TMEM16A act inactive.
Screening COc1ccc(-c2cn3cccnc3n2)cc1NS(=O)(=O)c1ccccc1 returned TMEM16A act inactive, CHT PAM inactive, ANO1 block inactive and CHT block inactive.
